# Experimental data: PubChem BioAssay
# Activity calls are given as the source filed them. Unless noted, the rule behind the calls is not given here.
# Experiments:
# [1] = system: Wnt5a (protein binding on small-molecule microarray); experiment: Wnt5a binders on small-molecule microarray, primary screen, biophysical, 635/667 nm fluorescence (AID 1142); details: 635 nm fluorescence, higher = more signal;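 note: fluorescence read at 667 nm with signal to noise per printed feature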
# [2] = cell viability in Huh7 cells, primary screen, cytotoxicity control for HCV replication inhibitor project, CellTiter-Glo luminescence, basal, 48 h (AID 1143); details: Huh7 HCV replicon, higher = more signal, called active from +8 up or from −8 down;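 note: Huh7 hepatoma cells carrying a hepatitis C replication reporter with no stimulus; test concentration not given here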
# [3] = P. aeruginosa biofilm formation inhibitors, primary screen, PAO1 strain, BacTiter-Glo luminescence, LB-PBS (AID 1144); details: 12 h, higher = more signal
# [4] = CREB reporter modulators without forskolin, primary screen, cell-based, PC12, CRE-LacZ reporter, unstimulated (AID 1145); details: no forskolin, luminescence, 4.5 h, higher = more signal, called active from +8 up or from −8 down
# [5] = CREB reporter modulators under forskolin, primary screen, cell-based, PC12, CRE-LacZ reporter, forskolin-stimulated (AID 1146); details: luminescence, 4.5 h, higher = more signal, called active from +8 up or from −8 down;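 note: PC12 cells with 6xCRE LacZ reporter stimulated by forskolin 10 µM; beta-galactosidase reporter signal reflecting CREB driven transcription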
# [6] = target: Streptavidin (Streptomyces avidinii) (UniProt P22629); experiment: streptavidin binders on small-molecule microarray, primary screen, artefact control for SMM compound annotation, biophysical, 635/667 nm fluorescence (AID 1147); details: streptavidin binding, higher = more signal;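 note: signal reflects streptavidin binding to arrayed compounds as a control protein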
# [7] = small-molecule binders of probe aInhba, primary screen, biochemical, small-molecule microarray, 635/667 nm fluorescence (AID 1148); details: higher = more signal;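 note: score merges 667nm spot fluorescence with signal-to-noise for antibody binding to printed compounds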
# [8] = target: Torsin-1A (Homo sapiens) (UniProt O14656); experiment: torsin A binders from cell lysate, primary screen, small-molecule microarray, wild-type, 635/667 nm (AID 1149); details: COS7 hTOR1A-WT lysate, 635 nm fluorescence, higher = more signal
# [9] = target: Torsin-1A (Homo sapiens) (UniProt O14656); experiment: small-molecule binders of mutant TOR1A in lysate, primary screen, cell lysate, small-molecule microarray, COS7 lysate, 635/667 nm fluorescence (AID 1150); details: COS7 hTOR1A mutant lysate, 635 nm fluorescence, higher = more signal;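 note: score pools 667 nm emission and signal to noise measuring lysate protein binding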
# [10] = system: Sonic hedgehog protein (Shh); experiment: small-molecule binders of Shh protein, primary screen, biochemical, small-molecule microarray, 635/667 nm fluorescence (AID 1151); details: small-molecule microarray binding, 635 nm fluorescence; higher = more signal;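 note: Shh protein binding to compounds spotted on small-molecule microarray slides; score combines spot fluorescence intensity with signal-to-noise across triplicate slides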
# [11] = E. coli DRC41 culture turbidity changes, primary screen, E. coli filamentation inducer project, strain DRC41, OD650, 48 h (AID 1152);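 note: E. coli MC1000 strain DRC41 lacking acrAB efflux pump and sulA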; details: E. coli DRC41 (acrAB sulA), higher = more signal, called active from +8 up or from −8 down
# [12] = small-molecule binders of probe aLefty1, primary screen, biochemical, small-molecule microarray, 635/667 nm fluorescence (AID 1153); details: higher = more signal;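 note: score merges spot fluorescence with signal-to-noise ratio from the scanned slide images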
# [13] = PSAC antagonists in infected red cells, primary screen, cell-based, P. falciparum Indochina, OD700, 1 h (AID 1154); details: P. falciparum Indochina infected RBC osmotic lysis, higher = more signal, called active from +8 up or from −8 down
# [14] = PSAC antagonists in infected red cells, primary screen, cell-based, P. falciparum Indochina, OD700, 2 h (AID 1155);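 note: lysis reports solute entry through the parasite surface anion channel PSAC; channel blockers reduce lysis of infected cells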; details: P. falciparum Indochina infected erythrocytes, osmotic lysis OD700; higher = more signal, called active from +8 up or from −8 down
# [15] = osmotic lysis modulators in infected erythrocytes, primary screen, PSAC antagonist project, cell-based, P. falciparum Indochina, OD700, 3 h (AID 1156); details: higher = more signal, called active from +8 up or from −8 down
# [16] = PSAC antagonists in infected red cells, primary screen, cell-based, P. falciparum Indochina, OD700, 18 h (AID 1157); details: P. falciparum Indochina infected erythrocytes, osmotic lysis OD700, 18 h; higher = more signal, called active from +8 up or from −8 down
# [17] = modulators of S6 phosphorylation in cells, primary screen, cell-based, A549, cytoblot, luminescence, serum-stimulated (AID 1158); details: A549 phospho-S6 cytoblot, 5 h, higher = more signal;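 note: serum-stimulated A549 lung adenocarcinoma cells; signal is phosphorylated S6 detected by cytoblot immunostaining with HRP secondary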
# [18] = target: NADPH oxidase 2 (Homo sapiens) (UniProt P04839); experiment: NOX2-dependent H2O2 signal modulators, primary screen, NOX inhibitor project, cell-based, HEK293-NOX2, PMA-stimulated, Amplex Red fluorescence (AID 1159); details: 45 min, higher = more signal, called active from +8 up or from −8 down; note: test concentration not given here
# [19] = target: NADPH oxidase 4 (Homo sapiens) (UniProt Q9NPH5); experiment: NOX4-dependent H2O2 signal modulators, primary screen, NOX inhibitor project, cell-based, HEK293-NOX4, tetracycline-induced, Amplex Red fluorescence (AID 1160); details: 45 min, higher = more signal, called active from +8 up or from −8 down
# [20] = target: NADPH oxidase 5 (Homo sapiens) (UniProt Q96PH1); experiment: NOX5-dependent H2O2 signal modulators, primary screen, NOX inhibitor project, cell-based, HEK293-NOX5, Amplex Red fluorescence (AID 1161); details: HEK293-NOX5, ionomycin, 45 min, higher = more signal
# Chain of NADPH oxidase 5 (Homo sapiens) (Q96PH1 whole entry, looked up): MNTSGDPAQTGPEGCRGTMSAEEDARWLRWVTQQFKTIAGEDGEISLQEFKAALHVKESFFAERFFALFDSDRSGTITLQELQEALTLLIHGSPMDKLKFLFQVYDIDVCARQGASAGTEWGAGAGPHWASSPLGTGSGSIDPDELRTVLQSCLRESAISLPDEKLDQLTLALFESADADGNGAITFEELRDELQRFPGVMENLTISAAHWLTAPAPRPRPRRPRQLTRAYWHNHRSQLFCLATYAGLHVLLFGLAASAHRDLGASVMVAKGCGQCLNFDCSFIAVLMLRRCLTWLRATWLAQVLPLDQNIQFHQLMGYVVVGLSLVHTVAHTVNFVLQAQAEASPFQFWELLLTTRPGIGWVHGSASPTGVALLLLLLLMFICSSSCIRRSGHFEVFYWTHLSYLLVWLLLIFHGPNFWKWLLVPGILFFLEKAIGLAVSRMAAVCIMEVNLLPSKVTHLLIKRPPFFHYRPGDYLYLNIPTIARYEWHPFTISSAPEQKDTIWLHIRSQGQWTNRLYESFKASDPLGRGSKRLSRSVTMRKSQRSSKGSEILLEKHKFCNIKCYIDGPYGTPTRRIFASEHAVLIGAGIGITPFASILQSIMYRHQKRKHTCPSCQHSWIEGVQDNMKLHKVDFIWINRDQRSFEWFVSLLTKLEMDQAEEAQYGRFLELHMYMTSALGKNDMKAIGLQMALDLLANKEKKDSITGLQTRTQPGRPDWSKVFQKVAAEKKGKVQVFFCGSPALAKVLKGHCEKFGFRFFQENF
# Chain of Torsin-1A (Homo sapiens) (O14656 whole entry, looked up): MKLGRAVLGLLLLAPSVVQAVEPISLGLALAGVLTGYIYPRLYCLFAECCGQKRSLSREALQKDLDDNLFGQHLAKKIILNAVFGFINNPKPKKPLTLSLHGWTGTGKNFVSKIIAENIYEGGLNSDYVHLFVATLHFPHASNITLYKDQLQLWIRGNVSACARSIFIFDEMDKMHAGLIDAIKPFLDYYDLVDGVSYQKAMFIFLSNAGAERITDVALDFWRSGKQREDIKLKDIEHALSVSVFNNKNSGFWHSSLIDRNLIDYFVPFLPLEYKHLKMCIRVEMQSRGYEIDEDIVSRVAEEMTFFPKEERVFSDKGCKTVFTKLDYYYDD
# Chain of Streptavidin (Streptomyces avidinii) (P22629 whole entry, looked up): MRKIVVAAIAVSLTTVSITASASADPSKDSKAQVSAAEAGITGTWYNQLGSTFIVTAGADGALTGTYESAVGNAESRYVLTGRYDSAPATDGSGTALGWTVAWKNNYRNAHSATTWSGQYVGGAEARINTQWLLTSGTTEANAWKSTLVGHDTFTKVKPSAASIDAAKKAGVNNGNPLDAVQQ
# Chain of NADPH oxidase 4 (Homo sapiens) (Q9NPH5 whole entry, looked up): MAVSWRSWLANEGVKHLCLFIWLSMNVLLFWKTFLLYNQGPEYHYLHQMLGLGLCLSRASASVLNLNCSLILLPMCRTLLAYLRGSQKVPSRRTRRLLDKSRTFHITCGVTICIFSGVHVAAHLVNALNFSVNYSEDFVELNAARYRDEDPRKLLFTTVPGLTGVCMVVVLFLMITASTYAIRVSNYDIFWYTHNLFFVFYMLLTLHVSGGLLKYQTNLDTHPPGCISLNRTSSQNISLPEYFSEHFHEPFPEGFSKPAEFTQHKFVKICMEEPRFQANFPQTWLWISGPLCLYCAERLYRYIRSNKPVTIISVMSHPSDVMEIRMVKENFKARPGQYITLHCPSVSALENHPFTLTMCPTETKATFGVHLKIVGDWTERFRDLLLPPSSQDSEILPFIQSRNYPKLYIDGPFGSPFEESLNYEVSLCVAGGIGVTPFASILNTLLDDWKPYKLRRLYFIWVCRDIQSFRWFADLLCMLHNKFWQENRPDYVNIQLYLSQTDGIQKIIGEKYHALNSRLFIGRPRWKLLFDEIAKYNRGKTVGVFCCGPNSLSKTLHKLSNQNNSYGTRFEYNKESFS
# Chain of NADPH oxidase 2 (Homo sapiens) (P04839 whole entry, looked up): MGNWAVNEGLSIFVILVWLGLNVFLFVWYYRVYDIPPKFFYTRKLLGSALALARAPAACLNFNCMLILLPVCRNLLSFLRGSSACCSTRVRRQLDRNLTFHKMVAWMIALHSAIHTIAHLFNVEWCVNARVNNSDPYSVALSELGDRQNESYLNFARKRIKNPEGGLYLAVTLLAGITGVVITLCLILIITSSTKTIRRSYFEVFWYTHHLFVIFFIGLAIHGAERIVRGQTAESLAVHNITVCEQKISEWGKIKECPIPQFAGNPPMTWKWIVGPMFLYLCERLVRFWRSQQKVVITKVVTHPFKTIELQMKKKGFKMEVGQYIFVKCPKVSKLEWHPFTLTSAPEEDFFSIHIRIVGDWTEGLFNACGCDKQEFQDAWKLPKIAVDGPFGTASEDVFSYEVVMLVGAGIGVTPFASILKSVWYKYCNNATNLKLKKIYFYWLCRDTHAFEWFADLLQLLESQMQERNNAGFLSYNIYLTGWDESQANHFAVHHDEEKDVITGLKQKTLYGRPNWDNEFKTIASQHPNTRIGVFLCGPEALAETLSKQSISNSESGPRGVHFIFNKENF
SMILES,composite z-score [1],z-score [2],z-score [3],z-score [4],z-score [5],composite z-score [6],composite z-score [7],composite z-score [8],composite z-score [9],composite z-score [10],z-score [11],composite z-score [12],z-score [13],z-score [14],z-score [15],z-score [16],z-score [17],z-score [18],z-score [19],z-score [20]
COc1ccc(NC(=O)O[C@H]2[C@@H]3OC(=O)[C@H](Cc4cccc(Br)c4)C/C=C/C[C@@H](Cc4cccc(Br)c4)C(=O)O[C@H]3[C@@H](OC)O[C@@H]2CO)cc1,0.232,-0.878 (inactive),0.388 (inactive),0.753 (inactive),-0.686 (inactive),0.328,0.318,0.344,1.34,0.597,0.446 (inactive),0.358,0.469 (inactive),-0.173 (inactive),-0.284 (inactive),0.434 (inactive),0.353,-1.73 (inactive),-1.21 (inactive),-1.64
O=C(NCCN1CCOCC1)[C@@H]1c2ccccc2C(=O)N(Cc2ccccc2)[C@H]1c1ccc(CO)cc1,-0.817,-1.62 (inactive),-0.996 (inactive),0.145 (inactive),-0.674 (inactive),1.49,-0.0719,-1.46,-0.21,-1.67,0.347 (inactive),-0.101,1.23 (inactive),-0.222 (inactive),0.766 (inactive),-0.0161 (inactive),-0.214,-1.71 (inactive),-0.652 (inactive),-2.89
COCCOC(=O)N1C(=O)[C@@]2(c3ccccc31)[C@H](c1ccccc1OCCO)N1[C@H](c3ccccc3)[C@H](c3ccccc3)OC(=O)[C@H]1[C@@H]2C(N)=O,0.408,-4.2 (inactive),-0.0116 (inactive),0.272 (inactive),1.86 (inactive),1.25,0.296,-0.401,1.07,1.48,-0.714 (inactive),0.221,3.59 (inactive),1.18 (inactive),-0.463 (inactive),0.689 (inactive),0.231,1.88 (inactive),0.787 (inactive),0.212
C=CCNC(=O)[C@@H]1[C@H]2C(=O)O[C@H](c3ccccc3)[C@H](c3ccccc3)N2[C@H](c2ccc(OCCO)cc2)[C@@]12C(=O)N(C(=O)OCCOC)c1ccc(C#CCCO)cc12,0.85,-3.32 (inactive),-0.594 (inactive),-0.375 (inactive),0.0859 (inactive),0.712,-0.0521,0.625,0.582,1.17,3.11 (inactive),0.503,4.81 (inactive),0.343 (inactive),-0.38 (inactive),-1.47 (inactive),2.25,1.3 (inactive),0.821 (inactive),-0.573
C=C(COC)/C(=C/C[C@@H](OC(C)=O)c1ccc(CO)o1)c1cc(C(=O)OC)ccc1OC,-0.0561,0.0759 (inactive),-0.921 (inactive),-0.0602 (inactive),1.12 (inactive),-0.367,-0.0933,-0.5,0.666,1.64,0.265 (inactive),0.051,1.56 (inactive),0.362 (inactive),0.389 (inactive),0.0621 (inactive),0.187,0.184 (inactive),-0.207 (inactive),0.13
CCC(CC)C(O)C1C=CC2C(=O)N(c3ccccc3)C(=O)C2N1Nc1ccc([N+](=O)[O-])cc1 (stereo not given),0.205,0.0373 (inactive),-0.639 (inactive),-0.62 (inactive),-0.68 (inactive),0.754,0.124,0.273,0.427,0.179,-0.639 (inactive),0.342,6.6 (inactive),0.997 (inactive),0.136 (inactive),0.507 (inactive),-0.469,-0.272 (inactive),-0.44 (inactive),-1.03
C#C[C@@H](CC)O[Si](C#CCCCC#N)(C(C)C)C(C)C,0.162,-0.667 (inactive),0.132 (inactive),-0.868 (inactive),4.95 (inactive),-0.0686,-0.0762,0.491,1.69,0.473,0.527 (inactive),-0.117,1.58 (inactive),1.14 (inactive),0.186 (inactive),0.676 (inactive),-0.336,1.03 (inactive),-0.222 (inactive),1.31
COCCCNC(=O)[C@@]1(Sc2ccc(C)cc2)CC(=O)N(Cc2ccccc2Cl)[C@@H]1c1ccc(CO)cc1I,-0.509,-1.35 (inactive),0.241 (inactive),-0.168 (inactive),1.68 (inactive),-0.768,-0.128,-1.03,-0.213,-0.519,-0.192 (inactive),0.0004,3.44 (inactive),0.325 (inactive),-0.575 (inactive),0.181 (inactive),-0.487,1.52 (inactive),-1.12 (inactive),2.08
